# Reference: the supplement of paper PMC11732987, “Enantioselective OTUD7B fragment discovery through chemoproteomics screening and high-throughput optimisation” (Communications Chemistry, 2025)
# Values without a mark were called inactive.
# Columns and labels:
# Assay in all cases: log2 ratio of Biotin-Ahx-Ub-VS probe labelling (compound/DMSO); higher = less target engagement, active = hit call of the paper (q ≤ 0.05, log2 ratio ≤ -1)
# Conditions in all cases: treatment time: 3 h
# [1] = compound: CN(Cc1cccc(Br)c1)C(=O)CCl
# Procedure, shortened: (§1)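 HEK293T lysate (495 µg per sample, in Tris/CHAPS/IGEPAL buffer with protease inhibitors) was treated in triplicate with compound at 50 or 200 µM or with DMSO for 3 h. It was then treated with Biotin-Ahx-Ub-VS (0.5 µM final) for 1 h. Labelled DUBs were NeutrAvidin-enriched, digested with LysC and trypsin, and run by diaPASEF LC-MS/MS. Median-normalised label-free quantities gave average log2 ratios compound/DMSO by unpaired t-test, using proteins with ≥2 unique peptides.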
# [2] = compound: CN(Cc1cccc(OCc2ccccc2C)c1)C(=O)CCl
# Procedure, shortened: as §1
# [3] = compound: CN(Cc1ccccc1)C(=O)CCl
# Procedure, shortened: as §1
# [4] = compound: COc1ccc(CN(C)C(=O)CCl)cc1
# Procedure, shortened: as §1
# [5] = compound: COc1cccc(CN(CCCc2ccccc2)C(=O)CCl)c1
# Procedure, shortened: as §1
# [6] = compound: ClCC(=O)N1CCc2cc(Cl)c(Cl)cc2C1
# Procedure, shortened: as §1
# [7] = compound: ClCC(=O)N1CCc2nc(ncc2C1)-c1ccccc1
# Procedure, shortened: as §1
# [8] = compound: ClCC(=O)N1CCc2nocc2C1
# Procedure, shortened: as §1
# [9] = compound: ClCC(=O)N1CCc2scc(Br)c2C1
# Procedure, shortened: as §1
# [10] = compound: ClCC(=O)NC(C1CCCC1)c1cccs1
# Procedure, shortened: as §1
# [11] = compound: ClCC(=O)NC1CCCc2ccccc12
# Procedure, shortened: as §1
# [12] = compound: ClCC(=O)NC1CCOc2ccc(Cl)cc12
# Procedure, shortened: as §1
# [13] = compound: ClCC(=O)NC1CCSc2ccccc12
# Procedure, shortened: as §1
# [14] = compound: ClCC(=O)N[C@H]1CCCc2ccccc12
# Procedure, shortened: as §1
# [15] = compound: Fc1ccc(N2CCN(c3nc4c(CN(C(CCl)=O)CC4)cn3)CC2)cc1.Cl.Cl
# Procedure, shortened: as §1
# Chain of UniProt P15374 (P15374 whole entry): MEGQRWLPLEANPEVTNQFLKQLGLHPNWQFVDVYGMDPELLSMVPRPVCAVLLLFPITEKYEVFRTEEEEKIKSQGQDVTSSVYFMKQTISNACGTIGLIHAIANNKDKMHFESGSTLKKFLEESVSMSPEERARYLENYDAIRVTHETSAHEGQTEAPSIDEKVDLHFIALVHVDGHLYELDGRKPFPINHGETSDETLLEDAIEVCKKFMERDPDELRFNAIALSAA
# Chain of UniProt Q86UV5 (Q86UV5 whole entry): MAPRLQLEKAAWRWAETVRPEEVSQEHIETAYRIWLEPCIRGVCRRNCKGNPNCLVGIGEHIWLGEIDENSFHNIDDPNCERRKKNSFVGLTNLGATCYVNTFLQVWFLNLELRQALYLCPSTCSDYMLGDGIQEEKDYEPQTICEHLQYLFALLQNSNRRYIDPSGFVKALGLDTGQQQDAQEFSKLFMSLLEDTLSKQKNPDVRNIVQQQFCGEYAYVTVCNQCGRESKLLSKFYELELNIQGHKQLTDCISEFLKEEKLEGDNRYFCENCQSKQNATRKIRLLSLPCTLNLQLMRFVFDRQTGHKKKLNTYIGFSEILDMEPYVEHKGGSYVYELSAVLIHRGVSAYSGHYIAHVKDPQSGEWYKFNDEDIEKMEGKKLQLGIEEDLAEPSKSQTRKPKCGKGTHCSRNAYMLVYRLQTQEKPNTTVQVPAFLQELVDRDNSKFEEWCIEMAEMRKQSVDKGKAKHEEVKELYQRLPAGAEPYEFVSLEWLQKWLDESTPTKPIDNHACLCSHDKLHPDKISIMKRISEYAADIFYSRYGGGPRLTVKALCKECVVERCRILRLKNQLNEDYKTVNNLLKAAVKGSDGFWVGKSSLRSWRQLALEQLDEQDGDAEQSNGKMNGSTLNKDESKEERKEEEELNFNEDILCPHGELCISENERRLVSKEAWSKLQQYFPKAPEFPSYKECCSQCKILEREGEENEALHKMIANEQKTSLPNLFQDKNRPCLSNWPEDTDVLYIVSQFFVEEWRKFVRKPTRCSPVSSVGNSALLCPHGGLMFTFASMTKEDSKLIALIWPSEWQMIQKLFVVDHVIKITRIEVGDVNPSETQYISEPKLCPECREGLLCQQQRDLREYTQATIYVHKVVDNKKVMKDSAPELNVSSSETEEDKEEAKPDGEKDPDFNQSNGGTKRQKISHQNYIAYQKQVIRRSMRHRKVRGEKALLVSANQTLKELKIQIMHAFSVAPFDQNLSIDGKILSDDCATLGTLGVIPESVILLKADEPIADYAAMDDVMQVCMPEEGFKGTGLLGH
# Chain of UniProt Q01804 (Q01804 whole entry): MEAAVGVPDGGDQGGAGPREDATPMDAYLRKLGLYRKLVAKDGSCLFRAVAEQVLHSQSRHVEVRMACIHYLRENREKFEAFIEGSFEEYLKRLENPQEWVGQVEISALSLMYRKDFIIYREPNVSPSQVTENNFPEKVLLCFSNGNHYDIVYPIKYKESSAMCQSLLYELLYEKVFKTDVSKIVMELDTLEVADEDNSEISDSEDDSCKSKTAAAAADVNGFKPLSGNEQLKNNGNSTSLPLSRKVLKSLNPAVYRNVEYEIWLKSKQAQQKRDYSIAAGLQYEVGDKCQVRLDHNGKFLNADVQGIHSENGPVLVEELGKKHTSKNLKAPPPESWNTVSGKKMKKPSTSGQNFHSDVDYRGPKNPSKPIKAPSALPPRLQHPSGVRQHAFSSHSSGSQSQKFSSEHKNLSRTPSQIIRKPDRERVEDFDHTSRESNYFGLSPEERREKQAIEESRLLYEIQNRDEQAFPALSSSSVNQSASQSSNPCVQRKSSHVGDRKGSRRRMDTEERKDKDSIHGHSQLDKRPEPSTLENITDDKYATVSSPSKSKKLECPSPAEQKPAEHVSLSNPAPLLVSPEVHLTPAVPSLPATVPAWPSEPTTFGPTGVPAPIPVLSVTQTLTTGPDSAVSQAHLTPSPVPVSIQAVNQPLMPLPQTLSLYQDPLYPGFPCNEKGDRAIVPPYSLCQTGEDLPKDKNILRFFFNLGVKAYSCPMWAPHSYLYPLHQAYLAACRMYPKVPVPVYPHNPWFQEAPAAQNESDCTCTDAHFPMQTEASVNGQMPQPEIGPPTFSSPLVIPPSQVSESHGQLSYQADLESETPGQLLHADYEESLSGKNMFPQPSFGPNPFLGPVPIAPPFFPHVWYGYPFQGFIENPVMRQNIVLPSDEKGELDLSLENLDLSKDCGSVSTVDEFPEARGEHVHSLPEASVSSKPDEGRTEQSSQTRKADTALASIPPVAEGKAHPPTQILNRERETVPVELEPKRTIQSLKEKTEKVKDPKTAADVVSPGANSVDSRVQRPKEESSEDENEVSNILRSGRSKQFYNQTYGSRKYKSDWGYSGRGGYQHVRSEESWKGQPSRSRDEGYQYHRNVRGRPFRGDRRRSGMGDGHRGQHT
Target,log2 ratio of Biotin-Ahx-Ub-VS probe labelling ([1]; compound concentration: 50uM),log2 ratio of Biotin-Ahx-Ub-VS probe labelling ([1]; compound concentration: 200uM),log2 ratio of Biotin-Ahx-Ub-VS probe labelling ([2]; compound concentration: 50uM),log2 ratio of Biotin-Ahx-Ub-VS probe labelling ([2]; compound concentration: 200uM),log2 ratio of Biotin-Ahx-Ub-VS probe labelling ([3]; compound concentration: 50uM),log2 ratio of Biotin-Ahx-Ub-VS probe labelling ([3]; compound concentration: 200uM),log2 ratio of Biotin-Ahx-Ub-VS probe labelling ([4]; compound concentration: 50uM),log2 ratio of Biotin-Ahx-Ub-VS probe labelling ([4]; compound concentration: 200uM),log2 ratio of Biotin-Ahx-Ub-VS probe labelling ([5]; compound concentration: 50uM),log2 ratio of Biotin-Ahx-Ub-VS probe labelling ([5]; compound concentration: 200uM),log2 ratio of Biotin-Ahx-Ub-VS probe labelling ([6]; compound concentration: 50uM),log2 ratio of Biotin-Ahx-Ub-VS probe labelling ([6]; compound concentration: 200uM),log2 ratio of Biotin-Ahx-Ub-VS probe labelling ([7]; compound concentration: 50uM),log2 ratio of Biotin-Ahx-Ub-VS probe labelling ([7]; compound concentration: 200uM),log2 ratio of Biotin-Ahx-Ub-VS probe labelling ([8]; compound concentration: 50uM),log2 ratio of Biotin-Ahx-Ub-VS probe labelling ([8]; compound concentration: 200uM),log2 ratio of Biotin-Ahx-Ub-VS probe labelling ([9]; compound concentration: 50uM),log2 ratio of Biotin-Ahx-Ub-VS probe labelling ([9]; compound concentration: 200uM),log2 ratio of Biotin-Ahx-Ub-VS probe labelling ([10]; compound concentration: 50uM),log2 ratio of Biotin-Ahx-Ub-VS probe labelling ([10]; compound concentration: 200uM),log2 ratio of Biotin-Ahx-Ub-VS probe labelling ([11]; compound concentration: 50uM),log2 ratio of Biotin-Ahx-Ub-VS probe labelling ([11]; compound concentration: 200uM),log2 ratio of Biotin-Ahx-Ub-VS probe labelling ([12]; compound concentration: 50uM),log2 ratio of Biotin-Ahx-Ub-VS probe labelling ([12]; compound concentration: 200uM),log2 ratio of Biotin-Ahx-Ub-VS probe labelling ([13]; compound concentration: 50uM),log2 ratio of Biotin-Ahx-Ub-VS probe labelling ([13]; compound concentration: 200uM),log2 ratio of Biotin-Ahx-Ub-VS probe labelling ([14]; compound concentration: 50uM),log2 ratio of Biotin-Ahx-Ub-VS probe labelling ([14]; compound concentration: 200uM),log2 ratio of Biotin-Ahx-Ub-VS probe labelling ([15]; compound concentration: 50uM),log2 ratio of Biotin-Ahx-Ub-VS probe labelling ([15]; compound concentration: 200uM)
OTUD4 (UniProt Q01804),-0.0958,-0.146,-0.447,-0.51,-0.294,-0.346,-0.216,-0.205,-0.174,-0.415,0.000974,-0.823,0.0593,-0.446,-0.424,-0.874,-0.0278,-0.809,-0.284,-0.721,-1.22 (active),-1.53 (active),-0.449,-1.11 (active),-1.2 (active),-1.84 (active),-1.48 (active),-1.79 (active),-0.0534,-0.739
USP48 (UniProt Q86UV5),-0.101,-0.603,-0.235,-0.552,-0.0688,-0.18,-0.0647,-0.237,-0.0292,-0.259,-0.214,-0.0205,-0.173,-0.226,-0.112,-0.324,-0.161,-0.327,-0.234,-0.00963,0.13,0.0439,-0.0252,-0.167,0.207,-0.0233,-0.00252,-0.144,-0.0747,-0.125
UCHL3 (UniProt P15374),-0.149,-0.181,-0.479,-0.262,-0.409,-0.314,-0.297,-0.108,-0.15,-0.296,-0.0194,-0.59,-0.0966,-0.705,-0.331,-0.399,-1.73 (active),-4.16 (active),-0.0539,-0.088,-0.203,0.0177,-0.519,-0.27,-0.0871,-0.294,-0.224,-0.372,-1.23 (active),-4.19 (active)
